Reference: the supplement of paper PMC11732987, “Enantioselective OTUD7B fragment discovery through chemoproteomics screening and high-throughput optimisation” (Communications Chemistry, 2025)

Experiments:
Assay in all cases: log2 ratio of Biotin-Ahx-Ub-VS probe labelling (fragment/DMSO); higher = less target engagement (more negative = stronger competition), active = hit call of the paper (q ≤ 0.05, log2 ratio ≤ -1)
Conditions in all cases: compound concentration: 200 uM; treatment time: 3 h
USP19 = biological target: T1, USP19 (UniProt O94966)
T1 sequence (whole entry): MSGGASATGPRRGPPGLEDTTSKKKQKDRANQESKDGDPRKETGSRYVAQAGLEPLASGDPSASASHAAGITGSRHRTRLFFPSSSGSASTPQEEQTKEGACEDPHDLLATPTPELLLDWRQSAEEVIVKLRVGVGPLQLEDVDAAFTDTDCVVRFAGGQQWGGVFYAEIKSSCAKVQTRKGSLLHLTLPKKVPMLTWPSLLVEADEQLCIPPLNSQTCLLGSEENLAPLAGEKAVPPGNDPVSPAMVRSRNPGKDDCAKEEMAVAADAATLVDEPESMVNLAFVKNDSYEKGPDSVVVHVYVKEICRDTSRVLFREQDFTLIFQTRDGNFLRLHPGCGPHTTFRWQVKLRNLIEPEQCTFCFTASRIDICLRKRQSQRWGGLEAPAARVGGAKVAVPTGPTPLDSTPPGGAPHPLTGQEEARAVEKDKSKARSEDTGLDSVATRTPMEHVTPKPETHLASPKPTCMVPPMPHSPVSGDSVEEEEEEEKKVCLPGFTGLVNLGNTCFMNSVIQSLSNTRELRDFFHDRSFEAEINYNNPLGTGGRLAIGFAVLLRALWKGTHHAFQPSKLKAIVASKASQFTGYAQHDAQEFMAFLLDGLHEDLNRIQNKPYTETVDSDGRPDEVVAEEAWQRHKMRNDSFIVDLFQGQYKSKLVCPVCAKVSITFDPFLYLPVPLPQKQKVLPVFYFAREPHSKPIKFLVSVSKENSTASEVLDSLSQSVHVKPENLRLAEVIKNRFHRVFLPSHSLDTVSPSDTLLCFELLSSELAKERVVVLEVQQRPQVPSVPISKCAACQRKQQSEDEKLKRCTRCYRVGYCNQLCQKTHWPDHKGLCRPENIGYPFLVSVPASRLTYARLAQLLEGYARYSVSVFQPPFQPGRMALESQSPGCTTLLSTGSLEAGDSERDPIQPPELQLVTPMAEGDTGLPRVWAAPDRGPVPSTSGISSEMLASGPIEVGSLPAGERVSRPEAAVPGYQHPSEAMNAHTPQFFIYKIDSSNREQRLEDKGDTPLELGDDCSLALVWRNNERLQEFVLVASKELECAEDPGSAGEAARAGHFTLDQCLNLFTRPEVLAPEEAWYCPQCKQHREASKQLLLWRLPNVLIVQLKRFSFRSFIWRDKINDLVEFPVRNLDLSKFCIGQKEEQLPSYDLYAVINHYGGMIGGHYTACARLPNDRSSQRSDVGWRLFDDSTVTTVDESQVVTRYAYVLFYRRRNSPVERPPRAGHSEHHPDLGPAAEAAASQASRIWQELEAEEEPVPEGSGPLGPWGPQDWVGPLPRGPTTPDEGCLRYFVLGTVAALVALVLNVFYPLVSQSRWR
Summary of the method: (§1)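 HEK293T lysate (495 µg per sample, in Tris/CHAPS/IGEPAL buffer with protease inhibitors) was exposed in triplicate for 3 h to fragment at 200 µM or to vehicle, then to Biotin-Ahx-Ub-VS at 0.5 µM final for 1 h. Labelled DUBs were enriched on NeutrAvidin, digested with LysC and trypsin, and analysed by diaPASEF LC-MS/MS. Spectronaut label-free quantities were normalised to the global median, and values are average log2 ratios of fragment over vehicle from an unpaired t-test. Only proteins with ≥2 unique peptides were used.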

USP22 = biological target: T2, USP22 (UniProt Q9UPT9)
T2 sequence (whole entry): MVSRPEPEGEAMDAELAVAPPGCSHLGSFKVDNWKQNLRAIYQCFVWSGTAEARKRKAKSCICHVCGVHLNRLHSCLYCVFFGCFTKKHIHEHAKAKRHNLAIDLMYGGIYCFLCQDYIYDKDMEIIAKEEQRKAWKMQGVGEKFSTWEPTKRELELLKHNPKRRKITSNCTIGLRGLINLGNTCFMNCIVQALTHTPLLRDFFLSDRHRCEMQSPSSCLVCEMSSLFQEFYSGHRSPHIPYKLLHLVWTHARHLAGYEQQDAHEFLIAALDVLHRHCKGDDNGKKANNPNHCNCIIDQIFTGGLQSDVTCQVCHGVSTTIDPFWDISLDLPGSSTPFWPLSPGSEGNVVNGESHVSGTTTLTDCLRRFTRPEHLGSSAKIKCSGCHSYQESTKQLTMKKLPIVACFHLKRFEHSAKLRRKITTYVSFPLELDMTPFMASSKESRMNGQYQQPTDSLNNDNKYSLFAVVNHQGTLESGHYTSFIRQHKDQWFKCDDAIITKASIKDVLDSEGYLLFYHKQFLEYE
Summary of the method: as §1

USP24 = USP24 (UniProt Q9UPU5)
USP24, sequence (Q9UPU5 whole entry): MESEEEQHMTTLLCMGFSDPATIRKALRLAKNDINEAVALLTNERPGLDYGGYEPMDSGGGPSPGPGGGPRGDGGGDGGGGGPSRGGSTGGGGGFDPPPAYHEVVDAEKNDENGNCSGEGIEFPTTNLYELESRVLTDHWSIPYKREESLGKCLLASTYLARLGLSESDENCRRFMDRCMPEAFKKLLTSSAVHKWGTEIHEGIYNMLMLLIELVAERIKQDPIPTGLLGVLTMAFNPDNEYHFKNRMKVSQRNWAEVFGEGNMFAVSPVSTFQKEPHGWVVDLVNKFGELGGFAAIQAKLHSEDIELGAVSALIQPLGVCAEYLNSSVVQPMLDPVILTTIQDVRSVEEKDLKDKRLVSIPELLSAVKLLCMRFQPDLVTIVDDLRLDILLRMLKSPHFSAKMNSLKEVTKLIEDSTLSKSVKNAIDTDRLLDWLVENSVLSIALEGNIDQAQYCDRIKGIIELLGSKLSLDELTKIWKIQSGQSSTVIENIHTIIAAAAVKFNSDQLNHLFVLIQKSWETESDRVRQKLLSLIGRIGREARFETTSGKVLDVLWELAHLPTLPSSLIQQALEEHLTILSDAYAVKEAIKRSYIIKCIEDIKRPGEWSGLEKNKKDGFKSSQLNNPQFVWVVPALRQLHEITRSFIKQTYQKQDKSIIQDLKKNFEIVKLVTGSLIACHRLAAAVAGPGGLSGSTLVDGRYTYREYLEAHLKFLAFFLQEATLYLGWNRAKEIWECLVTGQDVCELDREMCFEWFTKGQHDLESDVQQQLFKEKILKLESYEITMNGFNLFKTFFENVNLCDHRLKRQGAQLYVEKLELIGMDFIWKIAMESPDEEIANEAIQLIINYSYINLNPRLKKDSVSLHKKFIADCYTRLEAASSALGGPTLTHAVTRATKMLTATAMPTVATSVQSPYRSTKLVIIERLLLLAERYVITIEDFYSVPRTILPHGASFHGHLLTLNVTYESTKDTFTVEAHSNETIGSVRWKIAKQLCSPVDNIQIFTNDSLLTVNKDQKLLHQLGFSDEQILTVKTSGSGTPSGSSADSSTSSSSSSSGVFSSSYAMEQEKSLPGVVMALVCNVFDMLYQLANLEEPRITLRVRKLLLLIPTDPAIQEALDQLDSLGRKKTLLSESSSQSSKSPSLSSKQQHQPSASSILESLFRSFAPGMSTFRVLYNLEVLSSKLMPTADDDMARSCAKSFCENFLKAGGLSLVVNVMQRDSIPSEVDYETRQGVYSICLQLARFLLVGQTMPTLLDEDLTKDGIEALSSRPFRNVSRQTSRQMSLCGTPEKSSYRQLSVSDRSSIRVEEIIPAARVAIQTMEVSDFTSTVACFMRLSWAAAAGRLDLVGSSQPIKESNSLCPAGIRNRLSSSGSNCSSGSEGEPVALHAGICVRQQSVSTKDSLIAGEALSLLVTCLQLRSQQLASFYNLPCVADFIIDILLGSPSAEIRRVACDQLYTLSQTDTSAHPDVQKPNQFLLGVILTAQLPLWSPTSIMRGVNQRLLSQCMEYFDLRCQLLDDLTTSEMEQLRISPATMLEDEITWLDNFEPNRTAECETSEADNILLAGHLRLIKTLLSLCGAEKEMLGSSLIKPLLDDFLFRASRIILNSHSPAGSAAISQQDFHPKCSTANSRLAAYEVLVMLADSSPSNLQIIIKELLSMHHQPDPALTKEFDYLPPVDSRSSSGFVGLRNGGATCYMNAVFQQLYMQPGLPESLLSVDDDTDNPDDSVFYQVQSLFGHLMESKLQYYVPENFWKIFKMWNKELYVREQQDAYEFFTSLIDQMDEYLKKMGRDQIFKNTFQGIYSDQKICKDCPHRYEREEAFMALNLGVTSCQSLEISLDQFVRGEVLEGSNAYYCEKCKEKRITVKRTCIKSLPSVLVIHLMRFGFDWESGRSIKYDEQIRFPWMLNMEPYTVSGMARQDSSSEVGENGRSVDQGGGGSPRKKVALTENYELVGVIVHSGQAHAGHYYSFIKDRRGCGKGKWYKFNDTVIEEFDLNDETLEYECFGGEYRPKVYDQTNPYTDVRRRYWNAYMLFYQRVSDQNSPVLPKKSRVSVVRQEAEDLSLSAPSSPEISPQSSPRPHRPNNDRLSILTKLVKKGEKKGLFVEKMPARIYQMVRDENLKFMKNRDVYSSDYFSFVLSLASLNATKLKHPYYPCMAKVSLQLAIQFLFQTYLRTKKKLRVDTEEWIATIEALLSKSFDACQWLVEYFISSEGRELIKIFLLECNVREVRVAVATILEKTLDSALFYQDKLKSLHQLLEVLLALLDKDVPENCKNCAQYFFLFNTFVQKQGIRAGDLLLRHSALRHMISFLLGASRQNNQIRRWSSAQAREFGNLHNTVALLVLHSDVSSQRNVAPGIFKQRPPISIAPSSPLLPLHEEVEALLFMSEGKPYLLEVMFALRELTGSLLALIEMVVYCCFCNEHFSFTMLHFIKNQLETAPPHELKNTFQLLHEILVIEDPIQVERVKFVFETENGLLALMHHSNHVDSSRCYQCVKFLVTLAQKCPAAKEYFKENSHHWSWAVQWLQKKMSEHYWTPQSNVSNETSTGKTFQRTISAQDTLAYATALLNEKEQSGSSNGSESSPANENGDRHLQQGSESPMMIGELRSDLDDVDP
Summary of the method: as §1

USP25 = biological target: T3, USP25 (UniProt Q9UHP3)
T3 sequence (whole entry): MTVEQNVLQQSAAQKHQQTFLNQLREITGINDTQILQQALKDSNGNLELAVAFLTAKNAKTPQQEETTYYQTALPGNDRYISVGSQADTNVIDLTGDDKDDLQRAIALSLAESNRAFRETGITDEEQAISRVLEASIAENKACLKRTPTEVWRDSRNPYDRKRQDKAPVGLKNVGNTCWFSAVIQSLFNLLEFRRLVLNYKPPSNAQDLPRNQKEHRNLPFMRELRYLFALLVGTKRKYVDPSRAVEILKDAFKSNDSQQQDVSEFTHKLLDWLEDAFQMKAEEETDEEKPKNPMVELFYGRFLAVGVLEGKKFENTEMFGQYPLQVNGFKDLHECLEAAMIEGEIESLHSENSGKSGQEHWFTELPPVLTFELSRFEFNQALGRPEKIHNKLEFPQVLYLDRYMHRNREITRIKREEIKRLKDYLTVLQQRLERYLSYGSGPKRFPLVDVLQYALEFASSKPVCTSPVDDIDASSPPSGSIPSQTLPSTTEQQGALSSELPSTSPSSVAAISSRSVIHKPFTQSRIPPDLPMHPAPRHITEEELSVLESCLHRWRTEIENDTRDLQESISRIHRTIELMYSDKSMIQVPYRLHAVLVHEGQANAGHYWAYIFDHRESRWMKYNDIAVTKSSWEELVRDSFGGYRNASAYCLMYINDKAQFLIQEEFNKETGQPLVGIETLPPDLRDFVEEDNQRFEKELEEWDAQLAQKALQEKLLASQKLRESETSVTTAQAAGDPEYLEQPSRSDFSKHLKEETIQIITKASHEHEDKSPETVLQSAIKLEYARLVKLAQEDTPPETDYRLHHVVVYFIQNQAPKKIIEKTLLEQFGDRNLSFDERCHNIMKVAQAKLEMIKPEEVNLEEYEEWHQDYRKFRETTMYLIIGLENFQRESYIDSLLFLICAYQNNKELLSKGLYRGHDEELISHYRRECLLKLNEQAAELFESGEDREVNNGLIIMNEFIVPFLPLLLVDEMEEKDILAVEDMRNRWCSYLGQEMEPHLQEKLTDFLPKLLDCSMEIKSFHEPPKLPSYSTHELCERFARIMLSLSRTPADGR
Summary of the method: as §1

USP28 = biological target: T4, USP28 (UniProt Q96RU2)
T4 sequence (whole entry): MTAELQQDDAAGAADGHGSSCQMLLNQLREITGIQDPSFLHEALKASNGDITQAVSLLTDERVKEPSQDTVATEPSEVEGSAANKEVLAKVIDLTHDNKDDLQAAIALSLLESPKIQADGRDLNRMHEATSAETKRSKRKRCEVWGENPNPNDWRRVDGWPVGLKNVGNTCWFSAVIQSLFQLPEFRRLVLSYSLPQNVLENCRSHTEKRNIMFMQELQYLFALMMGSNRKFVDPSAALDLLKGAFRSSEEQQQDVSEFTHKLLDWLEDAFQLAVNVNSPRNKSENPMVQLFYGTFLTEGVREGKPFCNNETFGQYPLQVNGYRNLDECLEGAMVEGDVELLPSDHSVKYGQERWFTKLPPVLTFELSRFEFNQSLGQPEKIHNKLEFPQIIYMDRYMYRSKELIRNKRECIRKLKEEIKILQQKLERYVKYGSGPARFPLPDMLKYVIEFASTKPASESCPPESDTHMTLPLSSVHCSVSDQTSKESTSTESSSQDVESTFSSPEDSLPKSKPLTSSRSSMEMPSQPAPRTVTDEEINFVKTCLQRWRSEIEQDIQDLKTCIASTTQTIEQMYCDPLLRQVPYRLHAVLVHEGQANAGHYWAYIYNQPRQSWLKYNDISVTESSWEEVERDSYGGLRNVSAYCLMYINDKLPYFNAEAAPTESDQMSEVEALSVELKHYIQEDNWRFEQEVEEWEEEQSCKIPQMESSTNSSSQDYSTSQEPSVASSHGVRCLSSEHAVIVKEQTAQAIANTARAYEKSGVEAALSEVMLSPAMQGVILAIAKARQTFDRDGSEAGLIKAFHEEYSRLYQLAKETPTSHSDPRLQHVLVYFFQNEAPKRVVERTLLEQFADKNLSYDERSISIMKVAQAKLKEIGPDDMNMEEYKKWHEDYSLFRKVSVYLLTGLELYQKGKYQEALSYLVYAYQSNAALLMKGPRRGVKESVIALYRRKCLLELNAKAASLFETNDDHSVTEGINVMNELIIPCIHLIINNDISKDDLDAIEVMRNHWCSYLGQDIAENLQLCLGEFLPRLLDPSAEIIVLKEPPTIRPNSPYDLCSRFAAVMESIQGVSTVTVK
Summary of the method: as §1

Measured: log2 ratio of Biotin-Ahx-Ub-VS probe labelling

CS(=O)(=O)N1CCCN(C(=O)CCl)CC1
inactive: USP19 -0.0881 | USP22 0.0754 | USP24 -0.0413 | USP25 -0.243 | USP28 -0.549
